A selection: hits, their analogues and other compounds. The true share with any hit is near 2.5%.
FLuc inh = qHTS Assay for Inhibitors of Firefly Luciferase; Luciferin 4-monooxygenase (Photinus pyralis), P08659; purified firefly luciferase, luminescence, 8 min; Potency, µM (highest dose often 57.1 µM), without a hit: top-dose activity change, negative = inhibition, hits mostly inhibitors; 72,000 tested, 2.2% active; AID 411, 2009; note: nearly all actives have a fitted effect of over 40% in size
Target sequence (P08659 whole entry, looked up): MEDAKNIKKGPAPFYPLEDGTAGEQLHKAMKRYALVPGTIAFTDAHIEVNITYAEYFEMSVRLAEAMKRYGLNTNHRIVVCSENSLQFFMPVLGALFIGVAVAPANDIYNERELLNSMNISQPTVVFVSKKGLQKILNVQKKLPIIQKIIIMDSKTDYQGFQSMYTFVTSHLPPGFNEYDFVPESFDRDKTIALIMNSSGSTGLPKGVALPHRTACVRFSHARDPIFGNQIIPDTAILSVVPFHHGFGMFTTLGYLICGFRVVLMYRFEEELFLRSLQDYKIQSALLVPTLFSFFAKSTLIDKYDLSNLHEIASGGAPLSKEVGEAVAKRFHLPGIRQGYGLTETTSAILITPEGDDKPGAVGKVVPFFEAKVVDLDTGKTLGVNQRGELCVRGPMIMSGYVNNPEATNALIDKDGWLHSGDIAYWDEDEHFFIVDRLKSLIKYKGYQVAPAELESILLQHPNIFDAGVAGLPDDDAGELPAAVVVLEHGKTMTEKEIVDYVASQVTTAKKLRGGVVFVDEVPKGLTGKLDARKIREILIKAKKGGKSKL
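Luminescence read-out after 8 min at room temperature; enzyme reaction used luciferin plus 10 uM ATP (linear range) in imidazole buffer pH 7.2 with KCl, MgCl2, Tween 20 and BSA. Each sample was run as a titration.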
p53ts 39C tox = qHTS Screen for Compounds that Selectively Target Cancer Cells with p53 Mutations: Cytotoxicity of p53ts Cells at the Nonpermissive Temperature; Potency, µM (top dose mostly 46.1 µM), inactives show at the top dose activity change, negative = cell killing, usual class: cytotoxic; AID 902, 2007; 130,000 tested, 1.5% active; H1299-p53A138V viability at 39C, ATP luminescence, 24 h; note: nearly all actives have a fitted effect of over 55% in size
p53ts 32C kill = qHTS Screen for Compounds that Selectively Target Cancer Cells with p53 Mutations: Cytotoxicity of p53ts Cells at the Permissive Temperature; H1299-p53A138V at 32C, ATP luminescence viability, 24 h; Potency, µM (top dose mostly 46.1 µM), for inactives: at the highest dose activity change, negative = cytotoxicity, hits mostly cytotoxic; 130,000 tested, 0.93% active; AID 924, 2007;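 note: 0% = DMSO and -100% = full killing by reference compound; nearly all actives have a fitted effect of over 55% in size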
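H1299-p53 A138V cells (temperature-sensitive p53) exposed 24 h to up to 46 uM compound at 32C, where p53 is wild-type in conformation. Viability read as ATP luminescence and normalised to DMSO and 100 uM tamoxifen. AC50 fitted with the Hill equation.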
Starred values were filed as active, the others as inactive; [ ] = dose if it differs, or a comment. Calls come from the whole dose curve; as a rule, active = well fitted curve in the direction sought with a large enough effect; inconclusive = small, poorly fitted or top-dose-only effect, or another doubt; inactive = no such curve, though single readings can be large; an effect the other way counts as inactive or inconclusive. Unless noted, % is set by controls: 0 for no effect and ±100 for the full control effect; potency is the fitted concentration of half-maximal effect.

For COc1ccc(-c2nc3cnc(Nc4cccc(OC)c4)nc3n(C[C@H]3CCCO3)c2=O)cc1 the results were FLuc inh -2%[11.4 µM], p53ts 39C tox 9% and p53ts 32C kill -17%.
Screening O=C(O)[C@H]1CCc2ccc3ccccc3c2[C@H]1c1cccc2ccccc12 returned FLuc inh 4%[11.4 µM], p53ts 39C tox 3%[9.22 µM] and p53ts 32C kill 10%[9.22 µM].
For COc1ccc(/C=C/C(=O)c2ccc(O)cc2O)cc1OC the results were p53ts 39C tox 73% and p53ts 32C kill inconclusive.
Screening Cc1cccc(NC(=O)Nc2ccc(F)cc2)n1 returned p53ts 39C tox -27% and p53ts 32C kill -25%.
For Cc1ccccc1CN1CCCN(CC(=O)Nc2c(C)cccc2C)S1(=O)=O the results were p53ts 39C tox -2% and p53ts 32C kill 10%.
O=C(Nc1ccc2nsnc2c1)c1ccc2c(c1)OCO2 was read as FLuc inh 3.2µM*, p53ts 39C tox inconclusive and p53ts 32C kill inconclusive.
`C/C(CCN1CCc2nc(-c3ccccc3)c(-c3ccccc3)cc2C1)=N\OC[C@@H](O)COCc1ccco1` gave FLuc inh 2%[11.4 µM], p53ts 39C tox 0%[9.22 µM] and p53ts 32C kill 2%[9.22 µM].
`O=C(CSc1ncc2c(n1)-c1ccccc1N(Cc1ccc(Cl)cc1)S2(=O)=O)c1ccccc1` gave p53ts 39C tox 24% and p53ts 32C kill -2%.
`COc1cccc2[nH]c3c(N4CCCC(C)C4)ncnc3c12` (stereo not drawn) gave FLuc inh 13µM*, p53ts 39C tox inconclusive and p53ts 32C kill -26%.
`O=C(Nc1ccc(F)cc1)c1ncn(-c2ccccc2)n1` gave p53ts 39C tox 16µM* and p53ts 32C kill inconclusive.
Nc1ccc2ncccc2c1N was read as FLuc inh -21%[25.5 µM].
O=c1[nH][nH]c(=S)c(=O)[nH]1 was read as FLuc inh 0%[11.4 µM], p53ts 39C tox 12%[9.22 µM] and p53ts 32C kill 7%[9.22 µM].
`CCCCC(=O)OC1=C(C(=O)c2ccccc2)N(CC)S(=O)(=O)c2ccccc21` gave p53ts 39C tox -5% and p53ts 32C kill 4%.
`O=S1(=O)N=C(N2CCOCC2)c2ccccc21` gave FLuc inh -1%, p53ts 39C tox -11% and p53ts 32C kill 1%.
Screening O=c1cc(-c2ccc(O)c(O)c2)oc2cc(O[C@@H]3O[C@@H](CO)[C@@H](O)[C@@H](O)[C@H]3O)cc(O)c12 returned FLuc inh -2%[11.4 µM].
CCC(=O)Nc1cccc(-c2nnc(SCC(=O)c3ccccc3)n2C)c1 was read as FLuc inh 16µM*, p53ts 39C tox -4% and p53ts 32C kill -6%.
`CCc1nc2sc3c(c2c(=O)n1N)CCC3` gave FLuc inh 3%, p53ts 39C tox 2% and p53ts 32C kill 16%.
`COC(=O)c1ccc(C(NC(=O)OCc2ccccc2)/C(F)=C/[C@@H](C)C(=O)NCc2ccc(OC)c(OC)c2)cc1` (stereo partly drawn) gave p53ts 39C tox 13µM* and p53ts 32C kill inconclusive.
For CCOC(=O)C1CCCN(c2ncnc3c2[nH]c2cccc(OC)c23)C1 (stereo not drawn) the results were FLuc inh -4%, p53ts 39C tox 1% and p53ts 32C kill 0%.
Fc1cccc2sc(Nc3nnc(-c4ccco4)o3)nc12 was read as FLuc inh 25µM*, p53ts 39C tox inconclusive and p53ts 32C kill inconclusive.
Screening Cc1ccc(-n2ncc(C(=O)NCCN3CCC(Cc4ccccc4)CC3)c2C2CCN(C(=O)OC(C)(C)C)CC2)cc1 returned p53ts 39C tox 7.9µM* and p53ts 32C kill inconclusive.
COc1ccccc1OCC(O)Cn1c(=N)n(Cc2ccccc2)c2ccccc21 (stereo not drawn) was read as FLuc inh 2%, p53ts 39C tox -11% and p53ts 32C kill -18%.
Screening COc1ccc(O)cc1 returned p53ts 39C tox -8% and p53ts 32C kill -2%[1.84 µM].
O=C(Oc1ccc(N2C(=O)CCC2=O)cc1)c1ccccc1 was read as p53ts 39C tox 11% and p53ts 32C kill -16%.
For COc1cc2c(C=O)c3c4c(cc(OC)c(OC)c4c2cc1OC)CCN3C the results were p53ts 39C tox 16µM* and p53ts 32C kill inconclusive.
For COc1cc(/C=C\C(=O)N2CCC=CC2=O)cc(OC)c1OC the results were FLuc inh 3%[25.5 µM], p53ts 39C tox 6.3µM* and p53ts 32C kill 6.3µM*.
Screening O=C(CSc1ccc2nnc(CCNS(=O)(=O)c3ccccc3)n2n1)Nc1ccccc1C(F)(F)F returned p53ts 39C tox 8% and p53ts 32C kill 2%.
Cc1sc2ncnc(Sc3nnnn3-c3ccc(Cl)cc3)c2c1C was read as FLuc inh -1%, p53ts 39C tox 5µM* and p53ts 32C kill 10µM*.
Screening CN(Cc1ccccc1)C(=O)CSc1c2c(nc3ccc(Cl)cc13)CCCC2 returned p53ts 39C tox inconclusive and p53ts 32C kill 22µM*.
Screening O=C(NCCOc1ccccc1)c1ccc2c(c1)OCO2 returned FLuc inh 6.3µM*, p53ts 39C tox inconclusive and p53ts 32C kill inconclusive.
`COc1ccc(-c2noc(N(C)CC(=O)Nc3cccc(C(F)(F)F)c3)n2)cc1` gave FLuc inh 25µM*, p53ts 39C tox -17% and p53ts 32C kill 34%.
CC1=C(C(N)=O)C(c2ccc(C)cc2)n2nc(SCc3ccccc3)nc2N1 (stereo not drawn) was read as p53ts 39C tox 5% and p53ts 32C kill -1%.
Screening Cc1ccccc1Cn1c2ccccc2c2cnn(CC(=O)NCCc3ccccc3)c(=O)c21 returned p53ts 39C tox inconclusive and p53ts 32C kill -25%.
`COc1ccc(-c2cc(C(=O)Nc3ccccc3SC)no2)cc1OC` gave FLuc inh 0%, p53ts 39C tox -1% and p53ts 32C kill -8%.
O=C(/C(C=Nc1ccc(Br)cc1)=C(/O)c1ccco1)C(F)(F)F was read as p53ts 39C tox 11µM* and p53ts 32C kill 11µM*.
O=C(Nc1cccc(C(F)(F)F)c1)c1cc(-c2ccc(Cl)cc2)on1 was read as p53ts 39C tox -4% and p53ts 32C kill 1%.
For Cc1cccc(CSc2nc3c(cc2C#N)CCC3)c1 the results were p53ts 39C tox -6% and p53ts 32C kill -12%.
`COCCNc1ccnc(-c2ccccc2CN(C)C)n1` gave FLuc inh 3%[2.29 µM], p53ts 39C tox 3% and p53ts 32C kill 4%.
`CCN1CCN(c2ncnc3c2cnn3-c2ccc(C)c(Cl)c2)CC1` gave p53ts 39C tox -23% and p53ts 32C kill -6%.
For CC1CCc2onc(C(=O)N3CCN(c4cccc(Cl)c4)CC3)c2C1 (stereo not drawn) the results were p53ts 39C tox 4% and p53ts 32C kill -1%.
`CCOC(=O)N1CCC(NC(=O)c2cccc3c2C(=O)N(Cc2cccnc2)C3)CC1` gave FLuc inh 2%, p53ts 39C tox -6% and p53ts 32C kill -8%.
`COC(=O)NC(/C=C/c1ccccc1)[C@]1(C(C)=O)CCCC1=O` (stereo partly drawn) gave p53ts 39C tox 12%[9.22 µM] and p53ts 32C kill -9%[9.22 µM].

Screens from PubChem BioAssay.
